Measured values reported in the OligoGym collection.

Each sequence was assayed against REPS2 (assay: pooled miR-30 sensor sort-seq; sequence = guide strand). Conditions: shRNA.
Note: reference of the scale not given here.

| Sequence | sensor-assay potency score (higher = more potent) |
| --- | --- |
| TTCTTTGACATCATAAAGCGAG | -0.889 |
| TTATCCTCATCGTCCATTCTTT | -0.725 |
| TTTTCTGGTCTGAATTTCCTAC | -0.484 |
| TTCTTGATGAACCTCCTTGAGC | -1.27 |
| TTTGACACAGTCAAACATCTAT | -0.0627 |
| ATTGACATAGTACTCGCGCTGT | 0.431 |
| TAGTACTTTTCAAAGCTTGTTT | -0.389 |

The sequences below were run against RERG in the same assay as above. Conditions: shRNA.

| Sequence | sensor-assay potency score (higher = more potent) |
| --- | --- |
| TAATTTTTCTTACTGTACCTGG | 0.0466 |
| TTAATTTGCTTGTCTTTTGGAC | -0.0136 |
| TCTTCTGTGCTAACCTGCCTGG | -0.541 |
| TAGAGTTCCTTCTATTTCCTGT | 0.463 |
| TTCTACATCTTCTACTAGCATT | -1.27 |
| TTAGACACATTTATTCAGCTGT | 0.3 |
| TTGACATGCGTGGTGGAGCTGC | -0.453 |
| AACAACTTCATCATCGATGGTT | -0.0718 |
| TTGCCCTGCACCATCCTCCGGC | -0.458 |
| TAATTCTACATCTTCTACTAGC | -0.25 |
| TTTGTTTCCAACCAAGATGAGA | -1.39 |
| TTTGATCTCATCTAGGATGTTC | 0.194 |

Each sequence was assayed against REST in the same assay as above. Conditions: shRNA.

| Sequence | sensor-assay potency score (higher = more potent) |
| --- | --- |
| TTGGTCTTCGAGCTCTTGCCTT | -0.836 |
| TTGAACTGTAAATATCTGGAGC | -0.111 |
| TATTTGAACTGTAAATATCTGG | -0.000404 |
| TTCAATAAGGACTTGCTCCTTC | 0.499 |
| TTTCTTAGCACTGTGAACTCTG | 0.443 |
| TTCATCTTCATCAATTTCCTGA | 0.487 |
| TACACTTGTAGACTCGCTCATT | -0.726 |
| TTTCACTTTTGAGACATCCATT | -1.15 |
| TATCTTAACAGGTTCCTTCTGG | 0.123 |
| TTTGCTGTAATCTTTTCCCTTT | -0.0854 |
| TATCTGAACAGGCTCCTTCTGG | -0.749 |
| TAGATTTGAAGTGATACTGTAG | 0.294 |

What follows are sequences tested against RET in the same assay as above. Conditions: shRNA.

| Sequence | sensor-assay potency score (higher = more potent) |
| --- | --- |
| TTTAACTGGAATCCGACCCTGG | 0.235 |
| TTAAGCATATCTGAAAACCAAA | -1.63 |
| TTCCGGTTGAGAACCAGCCTAT | -0.898 |
| TTGGGTCTCCACAACATCGCAG | -0.15 |
| TTGTCTGGCCTCTCCATCCGGT | -0.338 |
| TCGTCGTACACGGTCACCGGGA | -0.762 |
| TTGAACTCCACCACGGCGCTGG | 0.715 |
| TAAACATCTCGGGACAAGCCGA | -0.999 |
| TACAATTTGATGACATGTGGGT | 0.209 |
